Results taken from PubChem BioAssay (NCATS).
Inconclusive results are not listed. Active and inactive are the calls of the source. Calls come from the whole dose curve; as a rule, active = well fitted inhibition curve with a large enough effect; inconclusive = small, poorly fitted or top-dose-only effect; inactive = flat fitted curve, though single readings scatter.

Key:
CRL-7250 = normal cell line; assay: Cytotoxic Profiling of Annotated Libraries Using Quantitative High-Throughput Screening (AID 1296008); conditions: Five cell lines viability, CellTiter-Glo ATP luminescence, 48-72 h; max response: active compounds read low; for max response: % is set by controls: 0 for no effect and ±100 for the full control effect
In short: (§1)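 Cytotoxicity was measured as CellTiter-Glo ATP luminescence, read after 10 min at room temperature. Compound treatment of the cells lasted 48 or 72 hr at 37 degrees Celsius in a qHTS format.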

HEK293 = assay: as above; conditions: Five cell lines viability, CellTiter-Glo ATP luminescence, 48-72 h; max response: active compounds read low
In short: as §1

HaCat [1] = assay: as above; conditions: Five cell lines viability, CellTiter-Glo ATP luminescence, 48-72 h; max response: active compounds read low
In short: as §1

KB-3-1 = assay: as above; conditions: Five cell lines viability, CellTiter-Glo ATP luminescence, 48-72 h; max response: active compounds read low
In short: as §1

NIH3T3 [2] = assay: as above; conditions: Five cell lines viability, CellTiter-Glo ATP luminescence, 48-72 h; max response: active compounds read low
In short: as §1

HACAT [3] = assay: qHTS assay to identify novel small-molecules to repurpose for Merkel cell carcinoma treatment (AID 1296009); conditions: MCC and control cell lines, CellTiter-Glo viability, 72 h; at 44.8 µM (top of the series) unless noted
In short: (§2)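 Cell viability, measured as CellTiter-Glo luminescence, was normalized between DMSO and no-cell wells. The cells had been exposed to 8- or 11-point compound dilutions for 72 hr at 37 degree celsius.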

NIH3T3 [4] = assay: as above; conditions: MCC and control cell lines, CellTiter-Glo viability, 72 h; at 44.8 µM (top of the series) unless noted
In short: as §2

Measured: max response
Note: nearly all actives have a fitted effect of over 60% in size.

CC1=CC(=O)C(=C(C)C)CC2C(C)(O)CCC12O (configuration not stated)
inactive: CRL-7250 | HEK293 -0.243% | HaCat [1] | KB-3-1 8.8% | NIH3T3 [2] | HACAT [3] | NIH3T3 [4]

CCCC/C=C\CCCCCc1cc(=O)c2ccccc2n1C
inactive: CRL-7250 -5.2% | HEK293 -7.72% | HaCat [1] | KB-3-1 | NIH3T3 [2] | HACAT [3] | NIH3T3 [4]

CC(=O)c1ccc(O[C@@H]2O[C@H](CO[C@@H]3OC[C@@H](O)[C@H](O)[C@H]3O)[C@@H](O)[C@H](O)[C@H]2O)cc1
inactive: CRL-7250 | HEK293 -1.26% | HaCat [1] | KB-3-1 4.67% | NIH3T3 [2] | HACAT [3] inactive [at 17.4 µM] | NIH3T3 [4] inactive [at 17.4 µM]

CC(=O)O[C@@H](C[C@@H]1C=C(C)C(=O)O1)[C@H](C)[C@H]1CCC2[C@@]3(C)CC[C@H](O[C@@H]4O[C@H](CO)[C@@H](O)[C@H](O)[C@H]4O[C@@H]4O[C@@H](C)[C@H](O)[C@@H](O)[C@H]4O)C(C)(C)C3CC[C@@]2(C)[C@@]12COC(=O)C2 (some centres not stated)
inactive: CRL-7250 | HEK293 -15.8% | HaCat [1] | KB-3-1 1.23% | NIH3T3 [2] | HACAT [3] inactive [at 9.27 µM] | NIH3T3 [4] inactive [at 9.27 µM]

CC1(CO)CCCC2(C)C1C(OC(=O)c1ccccc1)CC1C(=O)OCC12O (configuration not stated)
inactive: CRL-7250 -1.52% | HEK293 -0.598% | HaCat [1] | KB-3-1 5.44% | NIH3T3 [2] | HACAT [3] | NIH3T3 [4]

CC(C)=CCC[C@](C)(O[C@@H]1O[C@H](CO[C@@H]2OC[C@H](O)[C@H](O)[C@H]2O)[C@@H](O)[C@H](O)[C@H]1O)[C@H]1CC[C@]2(C)[C@@H]1[C@H](O)C[C@@H]1[C@@]3(C)CC[C@H](O[C@@H]4O[C@H](CO)[C@@H](O)[C@H](O)[C@H]4O[C@@H]4O[C@H](CO)[C@@H](O)[C@H](O)[C@H]4O)C(C)(C)[C@@H]3CC[C@]12C
inactive: CRL-7250 | HEK293 3.96% | HaCat [1] | KB-3-1 1.14% | NIH3T3 [2] | HACAT [3] inactive [at 17.4 µM] | NIH3T3 [4] inactive [at 17.4 µM]

Cc1onc(-c2ccccc2Cl)c1C(=O)N(C)c1ccc(Cl)cc1
inactive: CRL-7250 | HEK293 -12.8% | HaCat [1] | KB-3-1 4.59% | NIH3T3 [2] | HACAT [3] | NIH3T3 [4]

C=C1C(O)C(OC(=O)c2ccccc2)C2C(C)(C(=O)O)CCCC2(C)C1CC/C(C)=C\CO (configuration not stated)
inactive: CRL-7250 -4.65% | HEK293 -1.62% | HaCat [1] | KB-3-1 5.47% | NIH3T3 [2] | HACAT [3] inactive [at 17.4 µM] | NIH3T3 [4] inactive [at 17.4 µM]

COC(=O)c1c(CC=C(C)C)c(OC2OC(CO)C(O)C(O)C2O)c2ccccc2c1OC1OC(CO)C(O)C(O)C1O (configuration not stated)
inactive: CRL-7250 | HEK293 -10.1% | HaCat [1] | KB-3-1 | NIH3T3 [2] | HACAT [3] inactive [at 17.4 µM] | NIH3T3 [4] inactive [at 17.4 µM]

C/C=C1/CC2C(=O)Nc3cc(O)c(OC)cc3C(=O)N2C1 (configuration not stated)
inactive: CRL-7250 -13.4% | HEK293 2.7% | HaCat [1] | KB-3-1 9.54% | NIH3T3 [2] | HACAT [3] | NIH3T3 [4]

COC(=O)c1cc(OC)cc(OC)c1C(=O)c1c(OC)cc2c(c1O)C1CCC(O)C(C)(O2)O1 (configuration not stated)
inactive: CRL-7250 | HEK293 0.585% | HaCat [1] | KB-3-1 | NIH3T3 [2] | HACAT [3] inactive [at 17.4 µM] | NIH3T3 [4] inactive [at 17.4 µM]

C[C@@H]1O[C@@H](O[C@@H]2[C@@H](O)[C@H](O[C@H]3[C@H](O[C@H]4CC[C@@]5(C)C(CC[C@]6(C)C5CC=C5[C@@H]7CC(C)(C)CC[C@]7(C(=O)O[C@@H]7O[C@H](CO)[C@@H](O)[C@H](O)[C@H]7O)CC[C@]56C)C4(C)C)O[C@H](C(=O)O)[C@@H](O)[C@@H]3O)OC[C@H]2O)[C@H](O)[C@H](O)[C@H]1O (some centres not stated)
inactive: CRL-7250 2.65% | HEK293 -0.54% | HaCat [1] | KB-3-1 | NIH3T3 [2] | HACAT [3] inactive [at 9.27 µM] | NIH3T3 [4] inactive [at 9.27 µM]

COC(=O)C1=CO[C@@H](O[C@@H]2O[C@H](CO)[C@@H](O)[C@H](O)[C@H]2O)[C@H]2[C@@H]1C=C[C@]21C=C([C@H](C)OC(=O)/C=C/c2ccc(O[C@@H]3O[C@H](CO)[C@@H](O)[C@H](O)[C@H]3O)cc2)C(=O)O1
inactive: CRL-7250 -2.8% | HEK293 4.82% | HaCat [1] | KB-3-1 9.99% | NIH3T3 [2] | HACAT [3] inactive [at 17.4 µM] | NIH3T3 [4] inactive [at 17.4 µM]

C/C=C/C=C/C1=C2C(=O)C3(C)C4C(C(=O)CC(O)/C=C/C)=C(O1)C1(C)C2C2(C)OC1(O)C4(C)OC23O (configuration not stated)
inactive: CRL-7250 | HEK293 -2.55% | HaCat [1] | KB-3-1 3.96% | NIH3T3 [2] | HACAT [3] inactive [at 17.4 µM] | NIH3T3 [4] inactive [at 17.4 µM]

CC1C2=CC(=O)OC2(O)CC2C1C(O)CC1C(C)(CO)CCCC21C (configuration not stated)
inactive: CRL-7250 | HEK293 2.57% | HaCat [1] | KB-3-1 0.829% | NIH3T3 [2] | HACAT [3] | NIH3T3 [4]

C/C=C(/C)C(=O)OC1CC(C)(C)CC2C3=CCC4C5(C)CCC(OC6OC(C)C(OC7OC(C(=O)O)C(O)C(OC8OC(CO)C(O)C(O)C8OC8OC(CO)C(O)C(O)C8O)C7O)C(O)C6O)C(C)(C)C5CCC4(C)C3(C)C(OC(=O)/C=C/C=C/C=C/CCC)C(OC(C)=O)C12CO (configuration not stated)
inactive: CRL-7250 3.68% | HEK293 2.77% | HaCat [1] | KB-3-1 | NIH3T3 [2] | HACAT [3] inactive [at 9.27 µM] | NIH3T3 [4] inactive [at 9.27 µM]

CC1CCC2(C(=O)O)CCC3(C)C(=CCC4C5(C)C[C@@H](O)[C@@H](O)C(C)(CO)C5CCC43C)C2C1(C)O (some centres not stated)
inactive: CRL-7250 -2.68% | HEK293 -0.908% | HaCat [1] | KB-3-1 | NIH3T3 [2] | HACAT [3] inactive [at 17.4 µM] | NIH3T3 [4] inactive [at 17.4 µM]

C[C@@H]1C[C@@H](O)[C@@]2(CO)C(CO)=CCC[C@@H]2[C@@]12C[C@@H](c1ccoc1)OC2=O
inactive: CRL-7250 | HEK293 4.88% | HaCat [1] | KB-3-1 4% | NIH3T3 [2] | HACAT [3] | NIH3T3 [4]

C[C@@H]1O[C@@H](O[C@@H]2[C@@H](O)[C@H](O[C@@H]3[C@@H](O)[C@@H](O)[C@H](O[C@H]4[C@H](OC(=O)[C@]56CCC(C)(C)C[C@H]5C5=CCC7[C@@]8(C)C[C@H](O)[C@H](O[C@@H]9O[C@H](C(=O)O)[C@@H](O)[C@H](O)[C@H]9O)[C@@](C)(CO)C8[C@H](O)C[C@@]7(C)[C@]5(C)C[C@H]6O)O[C@@H](CO)[C@@H]4O)O[C@H]3C)OC[C@H]2O)[C@H](O)[C@H](O)[C@H]1O (some centres not stated)
inactive: CRL-7250 0.0733% | HEK293 1.63% | HaCat [1] | KB-3-1 | NIH3T3 [2] | HACAT [3] inactive [at 9.27 µM] | NIH3T3 [4] inactive [at 9.27 µM]

CCC(C)/C=C(C)/C=C/C(=O)C1CCC(O)C(C)(O)C1=O (configuration not stated)
inactive: CRL-7250 4.93% | HEK293 0.989% | HaCat [1] | KB-3-1 9.09% | NIH3T3 [2] | HACAT [3] | NIH3T3 [4]

C[C@]1(OC(=O)/C=C/c2ccccc2)C[C@@H](O)[C@]2(O)C=CO[C@@H](O[C@@H]3O[C@H](CO)[C@@H](O)[C@H](O)[C@H]3O)[C@@H]21
inactive: CRL-7250 -4.65% | HEK293 3.08% | HaCat [1] | KB-3-1 8.76% | NIH3T3 [2] | HACAT [3] inactive [at 17.4 µM] | NIH3T3 [4] inactive [at 17.4 µM]

CCOC(=O)CSc1nc2c(sc3ccccc32)c(=O)n1CCCN1CCCC1
inactive: CRL-7250 | HEK293 -12.6% | HaCat [1] | KB-3-1 | NIH3T3 [2] | HACAT [3] | NIH3T3 [4]

CC12CC(O)C(O)C=C1c1cc(O)cc(O)c1C(=O)O2 (configuration not stated)
inactive: CRL-7250 -7.12% | HEK293 -7.31% | HaCat [1] | KB-3-1 | NIH3T3 [2] | HACAT [3] | NIH3T3 [4]

Cc1cc(-n2c(=O)[nH]c(=O)n(C)c2=O)ccc1Oc1ccc(SC(F)(F)F)cc1
inactive: CRL-7250 -0.879% | HEK293 4.1% | HaCat [1] | KB-3-1 1.4% | NIH3T3 [2] | HACAT [3] | NIH3T3 [4]

CC1=C(CO)C2(C)CCCC(C)(C)C2C(O)C1O (configuration not stated)
inactive: CRL-7250 -6.52% | HEK293 -5.93% | HaCat [1] | KB-3-1 | NIH3T3 [2] | HACAT [3] | NIH3T3 [4]

CC1(C)[C@H]2C[C@H](C/C=C\CCCC(=O)O)[C@@H](NC(=O)c3csc4ccc(O)cc34)[C@@H]1C2
inactive: CRL-7250 -1.76% | HEK293 4.16% | HaCat [1] | KB-3-1 | NIH3T3 [2] | HACAT [3] | NIH3T3 [4]
